Shown are actives, neighbours in structure and some others; about 1.1% of the full set was active somewhere.
PrPC surface inh: inhibitors of human cell surface prion protein PrPC | AID 720596 | actives 0.43% (n = 370,000) | inhibition, % at 13.8 µM | TR-FRET read-out; in the data active = inhibition above about 24%; note: 0% = median of the test wells and 100% = reference compound wells
MazEF act: MazEF (E. coli) toxin RNase activation | P0AE70 | FAM/BHQ RNA-DNA oligo cleavage fluorescence, 5 h | activation, % at 20 µM | actives 0.32% (n = 350,000) | AID 504720; in the data active = activation above about 50%
Target sequence (P0AE70 whole entry, looked up): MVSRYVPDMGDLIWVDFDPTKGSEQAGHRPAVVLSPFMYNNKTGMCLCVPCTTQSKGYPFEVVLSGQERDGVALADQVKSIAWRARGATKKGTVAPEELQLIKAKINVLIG
BJeLR viability: BJeLR cell viability loss; BJeLR (HRASV12) viability, CellTiter-Glo ATP luminescence, 48 h; inhibition, % (test concentration not listed); actives 0.17% (n = 300,000); AID 1554; in the data active = inhibition above about 50%
PrP 5UTR inh: inhibition of PrP 5' UTR reporter expression; cell-based PrP 5' UTR mRNA reporter, plate reader; AID 488862; inhibition, % (test concentration not listed); actives 0.35% (n = 340,000); in the data active = inhibition above about 52%; note: 0 = median of the neutral control wells
PrP UTR cherry: prion 5' UTR mRNA inhibition, cherry-pick retest; shares compounds with PrP 5UTR inh; cell-based prion protein 5' UTR reporter, plate reader; inhibition, % at 2.5 µM; actives 48% (n = 1,100); AID 504592; in the data active = inhibition above about 54%
Numbers without * were called inactive; i = inactive; ? = inconclusive; . = no result given.

SMILES | PrPC surface inh | MazEF act | BJeLR viability | PrP 5UTR inh | PrP UTR cherry
CN(C)c1ccc(/C=N/Nc2cccc(C(=O)O)c2)cc1 | -2 | -3 | -6 | 93* | 92*
O=C(CCc1ccccc1)c1ccc2c(c1)OCCCO2 | -5 | -1 | -3 | -79 | .
Cc1ccc(C(=O)NCCc2ccccc2)cc1 | . | 4 | 0 | 59* | 64*
COc1ccc(-c2c(C(=O)c3ccc(Br)cc3)[nH]c(N)c2C(=O)NCCc2c[nH]c3ccccc23)cc1OC | -4 | . | . | . | .
CC(=O)Nc1ccc(CN2CCCC(CCC(=O)NCc3ccccc3F)C2)cc1 (stereo not drawn) | -2 | -15 | 8 | 80* | -2
O=C(Nc1c(Cl)cc2c(c1Cl)Cc1cc([N+](=O)[O-])ccc1-2)C(Cl)Cl | -5 | 0 | . | 82* | -6
COc1ccc(-c2cc3c(nn2)-c2ccccc2C3=O)cc1 | 3 | 19 | 22 | 63* | ?
Cc1ccc(NC(=O)C2CCCN(S(=O)(=O)c3cnc[nH]3)C2)c(Br)c1 (stereo not drawn) | -7 | 3 | 1 | 73* | -1
CCOc1cccc(C2C(C(=O)c3ccco3)=C(O)C(=O)N2c2nnc(C)s2)c1 (stereo not drawn) | 5 | -31 | . | -28 | .
Cc1c(C(=O)N/N=C/c2ccc(Cl)cc2)[nH]c2ccc(Cl)cc12 | 5 | 6 | 7 | 61* | 78*
Cc1ccc(Oc2cccc3c2S(=O)(=O)N([C@H](C)c2ccccc2)C[C@@H](COCc2ccccc2)O3)cc1 | 0 | . | . | . | .
O=C(C1CCCN1S(=O)(=O)c1ccccc1[N+](=O)[O-])N1CCN(c2ccccc2)CC1 (stereo not drawn) | -12 | . | . | . | .
CCc1ccc(/C=C2\SC(=S)N(CCCC(=O)Nc3ccccn3)C2=O)cc1 | -2 | -90 | -9 | 57* | 55*
C/C(=N/NS(=O)(=O)c1ccccc1)c1c[nH]c2ccccc12 | -2 | 23 | -3 | -3 | .
COC(=O)[C@]12C[C@H](CC(=O)NCc3cccc4ccccc34)C(=O)N(Cc3ccccc3)C1=C[C@H](C1CCCC1)O[C@@H]2C | 1 | . | . | . | .
N[C@H]1CC[C@@H]2SC[C@@H](C(=O)O)N2C1=O | 4 | . | . | . | .
Cc1cc(-c2n[nH]c(=S)n2N=Cc2cc(Br)ccc2F)n[nH]1 | 6 | . | . | . | .
O=[N+]([O-])c1ccc(OC[C@@H](O)CN2CCC(C(O)(c3ccccc3)c3ccccc3)CC2)c(Cl)c1 | -26 | . | . | . | .
CC(C)(C)c1ccc(/C=N/Nc2cccc(C(=O)O)c2)cc1 | -5 | -2 | -7 | 60* | 54*
O=C(CSc1nnc(-c2ccccc2)n1-c1ccccc1)Nc1cccc2ccccc12 | 7 | . | . | . | .
COc1ccc(CC(=O)OCC(=O)N2CCN(S(=O)(=O)c3ccc(C)cc3C)CC2)cc1 | -4 | -4 | . | 88* | -12
COc1ccc(Cl)cc1NC(=O)/C=C\C(=O)O | 0 | 3 | -5 | 70* | -10
CC(=Nc1ccccc1)C1=C(O)C(Cc2ccc(O)cc2)NC1=O (stereo not drawn) | 7 | 1 | . | 54* | 89*
COc1cc(OC)c(NC(=O)C(Sc2nc(C)cc(C)c2C#N)c2ccccc2)cc1Cl (stereo not drawn) | -3 | . | . | . | .
O=c1c2ccccc2nc2n1C(CSc1ccccc1)CS2 (stereo not drawn) | -1 | -8 | -20 | -33 | .
SMILES | PrPC surface inh | MazEF act | BJeLR viability | PrP 5UTR inh | PrP UTR cherry
CNC(=O)COC(=O)/C=C/c1cccc(F)c1 | -3 | 9 | 3 | 58* | -10
COc1cc2c(cc1NC(=O)CSc1nnc(-c3cccc(Cl)c3)n1-c1ccccc1)oc1ccccc12 | -4 | . | . | . | .
COC(=O)C1=C(C(=O)OC)[C@]2([C@@H]3CCCCN[C@@H](Cc4ccccc4)C(=O)N3Cc3ccccc3)C=C[C@H]1O2 | 14 | -1 | . | -12 | .
CCCCc1c(-c2ccccc2OC)ncn1Cc1c(F)cccc1F | 8 | . | . | . | .
COc1ccc(NC(=S)NC(=O)c2ccccc2)cn1 | 6 | -4 | -5 | -43 | .
COC(=O)CN1C(=O)N/C(=C/c2cc3c(cc2OC)OCO3)C1=O | -10 | 2 | -10 | -19 | .
c1ccc(N2CCN(Cc3ccnc4ccccc34)CC2)cc1 | 7 | 7 | 30 | -1 | .
Cc1cc(C)cc(Nc2nc3c([nH]2)c(=O)n(C)c(=O)n3C)c1 | 0 | 2 | -5 | 5 | .
COc1ccc(C2=Nn3c(nnc3-c3ccccc3OC)SC2)cc1OC | 15 | 3 | 8 | 56* | 77*
O=C(NC(=O)c1ccccc1)Nc1ccccn1 | -7 | . | 28 | 75* | 76*
O=C(COc1cc(Cl)c(Cl)cc1Cl)NCCN1CCOCC1 | 3 | 0 | -2 | 55* | -24
O=C(Nc1c(-c2cccs2)nc2ccccn12)c1ccc2ccccc2c1 | . | . | -1 | . | .
Cc1cc(C(=O)CN2C(=O)c3ccccc3S2(=O)=O)c(C)n1-c1ccccc1 | -3 | 0 | -2 | 57 | .
Cc1ccc(Sc2c(CO)c(-c3ccccc3)nn2C)cc1 | 19 | 3 | 29 | 73* | 84*
CC(=O)c1cc(-c2csc(C=O)c2)c(=O)n2c1CCC2 | 3 | . | . | . | .
CCn1c(SCC(=O)NN=Cc2cc(OC)ccc2OC)nnc1-c1ccc(OC)cc1 | 2 | . | . | . | .
Cc1cc(C)c2cc(C#N)c(SCC(=O)Nc3cc(C)on3)nc2c1 | 4 | 50 | 4 | 1 | .
OC[C@@H]1CN(Cc2ccc(F)cc2)C[C@H](n2cnc3c(NC4CC4)ncnc32)O1 | -3 | . | . | . | .
O=C1C=C(c2ccc(O)cc2)C[C@@H](c2ccc3c(c2)OCO3)C1 | -14 | 1 | . | 67* | 2
O=C(/C=C\c1ccco1)Nc1cc([N+](=O)[O-])ccc1F | -8 | 6 | 62* | 5 | .
O=C(NCCN1C(=O)S/C(=C/c2cccnc2)C1=O)c1ccc(S(=O)(=O)N2CCCC2)cc1 | 7 | 8 | . | 85* | -17
Cc1ccc(CNC(=O)C2CCN(c3nnc(N4CCCC4=O)s3)CC2)cc1 | 7 | 2 | -15 | 69* | -4
O=c1oc(-c2cccs2)nc2sc3c(c12)CCC3 | -1 | -1 | -6 | -21 | .
CCSc1nc(-c2cccs2)nc2ccccc12 | 6 | -18 | 17 | -12 | .

Screening results as filed in PubChem.
